# B1: unnamed (peptide)
# chain: PKMLPIPSKPTLFDL
# B2: unnamed (peptide)
# chain: KRKRFNLLLPKPYLT
# Columns and labels:
# Experiment in all cases: SPOT peptide array binding signal intensity (averaged, normalized) (arbitrary units (background-subtracted, floor 0; scale differs between SH3 domains)); higher = stronger binding of the SH3 domain to the peptide
# AgAbp1 = biological target: AgAbp1
# Method: (§1)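 GST-tagged SH3 domains from S. cerevisiae (Sc), A. gossypii (Ag), C. albicans (Ca) and S. pombe (Sp) were incubated at 10 ug/ml overnight at 4 C on cellulose SPOT membranes carrying 292 synthetic 15-mer peptides mined from the S. cerevisiae proteome (cysteines replaced by serines). Binding was detected with anti-GST antibody, HRP secondary and chemiluminescence, quantified with Genespotter, and reported as normalized spot intensities averaged over biological replicates.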
# AgBbc1 = biological target: AgBbc1
# Method: as §1
# AgBem1-D1 = biological target: AgBem1-D1
# Method: as §1
# AgBzz1-D1 = biological target: AgBzz1-D1
# Method: as §1
# AgBzz1-D2 = biological target: AgBzz1-D2
# Method: as §1
# AgCyk3 = biological target: AgCyk3
# Method: as §1
# AgFus1 = biological target: AgFus1
# Method: as §1
# AgHof1 = biological target: AgHof1
# Method: as §1
# AgHse1 = biological target: AgHse1
# Method: as §1
# AgLsb1 = biological target: AgLsb1
# Method: as §1
# AgLsb4 = biological target: AgLsb4
# Method: as §1
# AgMyo5 = biological target: AgMyo5
# Method: as §1
# AgNbp2 = biological target: AgNbp2
# Method: as §1
# AgRvs167 = biological target: AgRvs167
# Method: as §1
# AgSho1 = biological target: AgSho1
# Method: as §1
# AgSla1-D1-D2 = biological target: AgSla1-D1-D2
# Method: as §1
# AgSla1-D3 = biological target: AgSla1-D3
# Method: as §1
# CaAbp1-D1 = biological target: CaAbp1-D1
# Method: as §1
# CaAbp1-D2 = biological target: CaAbp1-D2
# Method: as §1
# CaBbc1 = biological target: CaBbc1
# Method: as §1
# CaBem1-D1 = biological target: CaBem1-D1
# Method: as §1
# CaBzz1-D1 = biological target: CaBzz1-D1
# Method: as §1
# CaBzz1-D2 = biological target: CaBzz1-D2
# Method: as §1
# CaCyk3 = biological target: CaCyk3
# Method: as §1
# CaFus1 = biological target: CaFus1
# Method: as §1
# CaHof1 = biological target: CaHof1
# Method: as §1
# CaHse1 = biological target: CaHse1
# Method: as §1
# CaLsb1 = biological target: CaLsb1
# Method: as §1
# CaLsb4 = biological target: CaLsb4
# Method: as §1
# CaMyo5 = biological target: CaMyo5
# Method: as §1
# CaNbp2 = biological target: CaNbp2
# Method: as §1
# CaRvs167 = biological target: CaRvs167
# Method: as §1
# CaRvs167-3 = biological target: CaRvs167-3
# Method: as §1
# CaSho1 = biological target: CaSho1
# Method: as §1
# CaSla1-D1-D2 = biological target: CaSla1-D1-D2
# Method: as §1
# CaSla1-D3 = biological target: CaSla1-D3
# Method: as §1
# ScAbp1 = biological target: ScAbp1
# Method: as §1
# ScBbc1 = biological target: ScBbc1
# Method: as §1
# ScBem1-D1 = biological target: ScBem1-D1
# Method: as §1
# ScBzz1-D1 = biological target: ScBzz1-D1
# Method: as §1
# ScBzz1-D2 = biological target: ScBzz1-D2
# Method: as §1
# ScCyk3 = biological target: ScCyk3
# Method: as §1
# ScFus1 = biological target: ScFus1
# Method: as §1
# ScHof1 = biological target: ScHof1
# Method: as §1
# ScHse1 = biological target: ScHse1
# Method: as §1
# ScLsb1 = biological target: ScLsb1
# Method: as §1
# ScLsb2 = biological target: ScLsb2
# Method: as §1
# ScLsb3 = biological target: ScLsb3
# Method: as §1
# ScLsb4 = biological target: ScLsb4
# Method: as §1
# ScMyo3 = biological target: ScMyo3
# Method: as §1
# ScMyo5 = biological target: ScMyo5
# Method: as §1
# ScNbp2 = biological target: ScNbp2
# Method: as §1
# ScPex13 = biological target: ScPex13
# Method: as §1
# ScRvs167 = biological target: ScRvs167
# Method: as §1
# ScSho1 = biological target: ScSho1
# Method: as §1
# ScSla1-D1-D2 = biological target: ScSla1-D1-D2
# Method: as §1
# ScSla1-D3 = biological target: ScSla1-D3
# Method: as §1
# SpAbp1-D1 = biological target: SpAbp1-D1
# Method: as §1
# SpBbc1 = biological target: SpBbc1
# Method: as §1
# SpBzz1-D1 = biological target: SpBzz1-D1
# Method: as §1
# SpBzz1-D2 = biological target: SpBzz1-D2
# Method: as §1
# SpCyk3 = biological target: SpCyk3
# Method: as §1
# SpHof1 = biological target: SpHof1
# Method: as §1
# SpHof1-2 = biological target: SpHof1-2
# Method: as §1
# SpHof1-3 = biological target: SpHof1-3
# Method: as §1
# SpHse1 = biological target: SpHse1
# Method: as §1
# SpLsb1 = biological target: SpLsb1
# Method: as §1
# SpLsb4 = biological target: SpLsb4
# Method: as §1
# SpMyo1 = biological target: SpMyo1
# Method: as §1
# SpNbp2 = biological target: SpNbp2
# Method: as §1
# SpPex13 = biological target: SpPex13
# Method: as §1
# SpRvs167 = biological target: SpRvs167
# Method: as §1
# SpSla1-D1-D2 = biological target: SpSla1-D1-D2
# Method: as §1
# SpSla1-D3 = biological target: SpSla1-D3
# Method: as §1
binder,measurement,setting,value
B1,SPOT peptide array binding signal intensity,AgAbp1,47
same,SPOT peptide array binding signal intensity,AgBbc1,7.5
same,SPOT peptide array binding signal intensity,AgBem1-D1,490
same,SPOT peptide array binding signal intensity,AgBzz1-D1,24
same,SPOT peptide array binding signal intensity,AgBzz1-D2,≤ 0
same,SPOT peptide array binding signal intensity,AgCyk3,≤ 0
same,SPOT peptide array binding signal intensity,AgFus1,212
same,SPOT peptide array binding signal intensity,AgHof1,6
same,SPOT peptide array binding signal intensity,AgHse1,106
same,SPOT peptide array binding signal intensity,AgLsb1,2
same,SPOT peptide array binding signal intensity,AgLsb4,18.5
same,SPOT peptide array binding signal intensity,AgMyo5,3.25
same,SPOT peptide array binding signal intensity,AgNbp2,91
same,SPOT peptide array binding signal intensity,AgRvs167,3.33
same,SPOT peptide array binding signal intensity,AgSho1,776
same,SPOT peptide array binding signal intensity,AgSla1-D1-D2,≤ 0
same,SPOT peptide array binding signal intensity,AgSla1-D3,5.5
same,SPOT peptide array binding signal intensity,CaAbp1-D1,434
same,SPOT peptide array binding signal intensity,CaAbp1-D2,459
same,SPOT peptide array binding signal intensity,CaBbc1,38.8
same,SPOT peptide array binding signal intensity,CaBem1-D1,95
same,SPOT peptide array binding signal intensity,CaBzz1-D1,362
same,SPOT peptide array binding signal intensity,CaBzz1-D2,146
same,SPOT peptide array binding signal intensity,CaCyk3,7
same,SPOT peptide array binding signal intensity,CaFus1,852
same,SPOT peptide array binding signal intensity,CaHof1,≤ 0
same,SPOT peptide array binding signal intensity,CaHse1,79
same,SPOT peptide array binding signal intensity,CaLsb1,2
same,SPOT peptide array binding signal intensity,CaLsb4,209
same,SPOT peptide array binding signal intensity,CaMyo5,89.5
same,SPOT peptide array binding signal intensity,CaNbp2,303
same,SPOT peptide array binding signal intensity,CaRvs167,47
same,SPOT peptide array binding signal intensity,CaRvs167-3,≤ 0
same,SPOT peptide array binding signal intensity,CaSho1,1680
same,SPOT peptide array binding signal intensity,CaSla1-D1-D2,188
same,SPOT peptide array binding signal intensity,CaSla1-D3,116
same,SPOT peptide array binding signal intensity,ScAbp1,14
same,SPOT peptide array binding signal intensity,ScBbc1,0.5
same,SPOT peptide array binding signal intensity,ScBem1-D1,≤ 0
same,SPOT peptide array binding signal intensity,ScBzz1-D1,9
same,SPOT peptide array binding signal intensity,ScBzz1-D2,22
same,SPOT peptide array binding signal intensity,ScCyk3,3
same,SPOT peptide array binding signal intensity,ScFus1,405
same,SPOT peptide array binding signal intensity,ScHof1,≤ 0
same,SPOT peptide array binding signal intensity,ScHse1,73.5
same,SPOT peptide array binding signal intensity,ScLsb1,11.5
same,SPOT peptide array binding signal intensity,ScLsb2,≤ 0
same,SPOT peptide array binding signal intensity,ScLsb3,172
same,SPOT peptide array binding signal intensity,ScLsb4,80
same,SPOT peptide array binding signal intensity,ScMyo3,0.5
same,SPOT peptide array binding signal intensity,ScMyo5,2
same,SPOT peptide array binding signal intensity,ScNbp2,240
same,SPOT peptide array binding signal intensity,ScPex13,229
same,SPOT peptide array binding signal intensity,ScRvs167,30.5
same,SPOT peptide array binding signal intensity,ScSho1,673
same,SPOT peptide array binding signal intensity,ScSla1-D1-D2,179
same,SPOT peptide array binding signal intensity,ScSla1-D3,374
same,SPOT peptide array binding signal intensity,SpAbp1-D1,286
same,SPOT peptide array binding signal intensity,SpBbc1,0.5
same,SPOT peptide array binding signal intensity,SpBzz1-D1,426
same,SPOT peptide array binding signal intensity,SpBzz1-D2,20.5
same,SPOT peptide array binding signal intensity,SpCyk3,≤ 0
same,SPOT peptide array binding signal intensity,SpHof1,154
same,SPOT peptide array binding signal intensity,SpHof1-2,410
same,SPOT peptide array binding signal intensity,SpHof1-3,433
same,SPOT peptide array binding signal intensity,SpHse1,136
same,SPOT peptide array binding signal intensity,SpLsb1,15.5
same,SPOT peptide array binding signal intensity,SpLsb4,402
same,SPOT peptide array binding signal intensity,SpMyo1,82
same,SPOT peptide array binding signal intensity,SpNbp2,55.5
same,SPOT peptide array binding signal intensity,SpPex13,39.5
same,SPOT peptide array binding signal intensity,SpRvs167,45.3
same,SPOT peptide array binding signal intensity,SpSla1-D1-D2,12
same,SPOT peptide array binding signal intensity,SpSla1-D3,132
B2,SPOT peptide array binding signal intensity,AgAbp1,46
same,SPOT peptide array binding signal intensity,AgBbc1,16.5
same,SPOT peptide array binding signal intensity,AgBem1-D1,136
same,SPOT peptide array binding signal intensity,AgBzz1-D1,33
same,SPOT peptide array binding signal intensity,AgBzz1-D2,19.5
same,SPOT peptide array binding signal intensity,AgCyk3,3
same,SPOT peptide array binding signal intensity,AgFus1,356
same,SPOT peptide array binding signal intensity,AgHof1,49.5
same,SPOT peptide array binding signal intensity,AgHse1,745
same,SPOT peptide array binding signal intensity,AgLsb1,14.5
same,SPOT peptide array binding signal intensity,AgLsb4,104
same,SPOT peptide array binding signal intensity,AgMyo5,0.75
same,SPOT peptide array binding signal intensity,AgNbp2,99
same,SPOT peptide array binding signal intensity,AgRvs167,6.17
same,SPOT peptide array binding signal intensity,AgSho1,58
same,SPOT peptide array binding signal intensity,AgSla1-D1-D2,578
same,SPOT peptide array binding signal intensity,AgSla1-D3,4
same,SPOT peptide array binding signal intensity,CaAbp1-D1,458
same,SPOT peptide array binding signal intensity,CaAbp1-D2,418
same,SPOT peptide array binding signal intensity,CaBbc1,39.5
same,SPOT peptide array binding signal intensity,CaBem1-D1,31
same,SPOT peptide array binding signal intensity,CaBzz1-D1,28
same,SPOT peptide array binding signal intensity,CaBzz1-D2,46.5
same,SPOT peptide array binding signal intensity,CaCyk3,5
same,SPOT peptide array binding signal intensity,CaFus1,548
same,SPOT peptide array binding signal intensity,CaHof1,1.5
same,SPOT peptide array binding signal intensity,CaHse1,25.5
same,SPOT peptide array binding signal intensity,CaLsb1,8
same,SPOT peptide array binding signal intensity,CaLsb4,43.5
same,SPOT peptide array binding signal intensity,CaMyo5,1
same,SPOT peptide array binding signal intensity,CaNbp2,192
same,SPOT peptide array binding signal intensity,CaRvs167,8.5
same,SPOT peptide array binding signal intensity,CaRvs167-3,692
same,SPOT peptide array binding signal intensity,CaSho1,592
same,SPOT peptide array binding signal intensity,CaSla1-D1-D2,1
same,SPOT peptide array binding signal intensity,CaSla1-D3,6.5
same,SPOT peptide array binding signal intensity,ScAbp1,24
same,SPOT peptide array binding signal intensity,ScBbc1,6
same,SPOT peptide array binding signal intensity,ScBem1-D1,22
same,SPOT peptide array binding signal intensity,ScBzz1-D1,3
same,SPOT peptide array binding signal intensity,ScBzz1-D2,40
same,SPOT peptide array binding signal intensity,ScCyk3,58
same,SPOT peptide array binding signal intensity,ScFus1,570
same,SPOT peptide array binding signal intensity,ScHof1,≤ 0
same,SPOT peptide array binding signal intensity,ScHse1,1210
same,SPOT peptide array binding signal intensity,ScLsb1,34.8
same,SPOT peptide array binding signal intensity,ScLsb2,8.5
same,SPOT peptide array binding signal intensity,ScLsb3,114
same,SPOT peptide array binding signal intensity,ScLsb4,10
same,SPOT peptide array binding signal intensity,ScMyo3,1.5
same,SPOT peptide array binding signal intensity,ScMyo5,0.5
same,SPOT peptide array binding signal intensity,ScNbp2,158
same,SPOT peptide array binding signal intensity,ScPex13,0.75
same,SPOT peptide array binding signal intensity,ScRvs167,5
same,SPOT peptide array binding signal intensity,ScSho1,474
same,SPOT peptide array binding signal intensity,ScSla1-D1-D2,96
same,SPOT peptide array binding signal intensity,ScSla1-D3,2.75
same,SPOT peptide array binding signal intensity,SpAbp1-D1,146
same,SPOT peptide array binding signal intensity,SpBbc1,10.8
same,SPOT peptide array binding signal intensity,SpBzz1-D1,94.5
